Assay outcomes deposited in PubChem BioAssay by Sanford-Burnham Center for Chemical Genomics.
Rows were chosen to be rich in hits. Some 4% of all compounds tested hit in one or more screens of this group.
TROY signal inh = TROY signaling inhibition. Q293 LMP1-TROYcd NF-kB luciferase reporter, 4 h. inhibition, % at 10 µM. 360,000 tested, 0.98% active. AID 1347056;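 active means compounds whose plate-normalised and pattern-corrected inhibition of the luciferase reporter signal at the single screening dose is 50% or more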
Peg3 promoter = Peg3 promoter activity inhibition; HeLa PEG-Prom luciferase reporter, luminescence, overnight; inhibition, % at 20 µM; 360,000 tested, 1.7% active; AID 588405;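 active means inhibition of at least 50% at 20 µM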
TWEAK-Fn14 inh = TWEAK-Fn14 signaling inhibition | TWEAK-stimulated Fn14 reporter cells, luciferase luminescence, 8 h | inhibition, % at 10 µM | 360,000 tested, 2% active | AID 1159606; in the data active means inhibition above about 50%
KKLEB tox = counter-screen for CF NF-kB inhibitors: cytotoxicity. 360,000 tested, 0.36% active. activity change (cytotoxicity), % at 5 µM. KKLEB CF airway cells viability, ATPlite luminescence, overnight; hits give low values; cells stimulated with P. aeruginosa culture filtrate. AID 602141;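 active means corrected activity change at or below -50% at 5 µM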
CF NFkB block = blocks PAF-induced NF-kB reporter in cystic fibrosis cells | KKLEB NF-kB-GFP reporter, GFP fluorescence overnight | inhibition, % at 5 µM | 360,000 tested, 0.86% active | AID 588850;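 active means at least 50% inhibition at 5 µM, scaled per plate between neutral and stimulator controls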;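 further: PAF is a Pseudomonas aeruginosa culture filtrate used as stimulus; plate controls were PAF-stimulated DMSO wells for no effect and unstimulated DMSO wells for full effect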
HIF-2a block = inhibitors of HIF-2a; AID 624352; 786-0 RCC cells HIF-2a reporter, luciferase luminescence, overnight; 360,000 tested, 0.72% active; inhibition, % at 18.8 µM;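 active means inhibition of the luminescence signal of 40% or more relative to plate controls, in a single-dose primary screen at 18.75 µM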
The depositor's hits bear a star; . = no result shown.

SMILES | TROY signal inh | Peg3 promoter | TWEAK-Fn14 inh | KKLEB tox | CF NFkB block | HIF-2a block
Cc1ccc(C(=O)O/N=C(\N)c2ccccc2)c(Cl)c1 | 82* | 34 | 96* | -32 | -6 | 12
COc1cc(N2C(=O)C=CC2=O)ccc1N1C(=O)C=CC1=O | 11 | 111* | -14 | -32 | 78* | 85*
COc1ccc(OC)c(S(=O)(=O)N2CCC(C(=O)NCc3ccncc3)CC2)c1 | 3 | 1 | 23 | -15 | -2 | -1
C(=C\c1ccccn1)/c1ccccn1 | -65 | -189 | 0 | 8 | -6 | -160
Cc1cccc(C(=O)Nc2nc(C)c(C(=O)Nc3ccc4c(c3)CCC4)s2)c1 | 8 | -42 | 52* | -6 | 24 | -61
CCOc1ccc(-c2cc(C(=O)NCCCn3ccnc3)c3ccccc3n2)cc1 | -29 | -57 | -5 | 5 | 7 | -151
CCc1ccc([C@@H]2CC=C(C(=O)O)[C@H](c3ccc(C(C)(C)C)cc3)N2S(=O)(=O)c2ccc(C)cc2)cc1 | 84* | -1 | 84* | 4 | 42 | 14
Cc1ccc(-c2cc(C(=O)N3CCCC3)no2)cc1 | 50* | -15 | 83* | -22 | -26 | 11
CC1=NN(c2ccccc2)C(=O)/C1=C\C=C\c1ccccc1 | 49 | 71* | 94* | 7 | -2 | 87*
COc1ccccc1C=NN=C(NN=Cc1ccccc1OC)NN=Cc1ccccc1OC | 56* | 3 | 101* | -4 | 34 | -147
S=C(Nc1ccccc1)N1CCCCCC1 | -14 | 20 | -6 | 0 | 2 | 8
CC(C)(C)N1C(=O)c2ccc(C(=O)Nc3ccc(-c4nc5ccccc5[nH]4)cc3)cc2C1=O | -8 | 82* | -41 | 2 | -2 | -8
C(=C\c1ccc2nncn2c1)/c1ccccc1 | -4 | -52 | -3 | 11 | -21 | -82
CC(C)c1ccccc1NCC(=O)N1CCN(Cc2ccccc2)CC1 | 5 | 0 | 12 | 1 | 2 | -24
Clc1ccc2c(NCCNC3CCCCC3)ccnc2c1 | -17 | 84* | -59 | -17 | 12 | -36
COCCNC(=O)c1cc2c(c(-c3cccc(C#Cc4ccc(OC)c(OC)c4)c3)n1)[C@H](CCO)N(S(=O)C(C)(C)C)C2 (stereo partly drawn) | 12 | 11 | 2 | -11 | -14 | 14
Cc1cc(-c2csc(NC(=O)c3ccc(=O)[nH]c3)n2)c(C)n1Cc1ccco1 | 5 | 17 | 58* | -10 | 3 | 6
CCN(CC)C(=O)c1cccc(-c2csc(C(C)(O)c3ccc(OC)cc3)n2)c1 (stereo not drawn) | 39 | 44 | 42 | -7 | -4 | 20
COc1ccc2nc(NC(=O)c3cc(C)oc3C)sc2c1 | -26 | -265 | 3 | -7 | -5 | -192
COc1ccc(OC)c(N=Nc2c(O)c3ccccc3[nH]c2=O)c1 | 27 | 70* | 19 | -20 | 6 | 5
CS(=O)(=O)c1nc([N+](=O)[O-])nn1CCCc1ccccc1 | 22 | 60* | 87* | -44 | 90* | 18
CCNC(=O)C1(C)CCN(C(=O)c2cccc(C#N)c2)C1 (stereo not drawn) | 0 | 0 | -10 | -2 | -6 | 5
CCOc1ccc(-n2c(C)c(C(=O)O)c3cc(OC)ccc32)cc1 | -15 | -4 | 40 | 2 | 36 | 3
CC(C)(C)OC(=O)CC[C@@H](C(=O)NCCCCCCCCCCC(=O)N1CCN(C(=O)OC(C)(C)C)CC1)n1cc(CCCCCNC(=O)OC(C)(C)C)nn1 | -14 | 2 | 13 | 8 | -3 | -13
CCCN(CC(=O)Nc1ccc(F)c(F)c1F)C(=O)Cc1ccc(S(=O)(=O)N2CCOCC2)s1 | -2 | 6 | 11 | 0 | 14 | 8
SMILES | TROY signal inh | Peg3 promoter | TWEAK-Fn14 inh | KKLEB tox | CF NFkB block | HIF-2a block
O=C(CN1CCN(c2ccc(O)cc2)CC1)N(C1CC1)C1CCS(=O)(=O)C1 (stereo not drawn) | -2 | 6 | 22 | 2 | 1 | -3
Cc1cc(NC(=O)c2cc(-c3ccc(C)s3)nc3ccccc23)no1 | -22 | 1 | -29 | 1 | -44 | 0
OC[C@H]1O[C@@](CO)(O[C@H]2O[C@H](CO)[C@@H](O)[C@H](O)[C@H]2O)[C@@H](O[C@H]2O[C@H](CO)[C@@H](O)[C@H](O)[C@H]2O)[C@@H]1O | 7 | 3 | 13 | -22 | 7 | -3
COc1cc(OC)c2cc(C(=O)N/N=C/c3cccc(OC)c3O)[nH]c2c1 | -11 | 57* | 41 | -17 | 8 | -24
CCc1ccc(-n2cccc2/C=C2/C(=N)N3C(=NC2=O)SN=C3S(C)(=O)=O)cc1 | 59* | -22 | -6 | -1 | 1 | -25
COc1ccccc1NC(=O)COC(=O)C1C2CC3OC(=O)C1C3C2 (stereo not drawn) | -9 | -4 | 6 | 7 | -14 | -2
C/C(=N\NC1=NCCN1)c1ccc(N)c([N+](=O)[O-])c1 | -21 | 7 | -6 | 0 | -26 | -5
O=C(O)/C=C/c1ccc(O)cc1 | 1 | 13 | -16 | 7 | 20 | 7
CCn1cc(C(=O)NCCCN2CC(C)CC(C)C2)c(=O)c2cc(S(=O)(=O)N(C)C3CCCCC3)ccc21 (stereo not drawn) | -12 | 73* | -12 | -10 | 0 | 30
O=C(COc1ccc(/C=N/NC(=O)c2cc3ccccc3o2)cc1Br)Nc1ccccc1 | 40 | 99* | -16 | -51* | 51* | -234
CC(Sc1n[nH]c(N)n1)C(=O)C12CC3CC(CC(C3)C1)C2 (stereo not drawn) | 7 | -11 | -10 | 4 | -1 | 7
CCN(CC)CCNC(=O)c1nn(-c2ccc(Cl)cc2)c2c1CCc1cc(OC)ccc1-2 | -12 | 94* | -38 | -6 | 19 | -22
Cc1cc(C)cc(N=Cc2ccc([N+](=O)[O-])s2)c1 | -21 | 51* | 21 | 2 | -1 | 9
O=S(=O)(c1cnc(Cl)c(Br)c1)N1CCc2ccccc21 | 28 | 69* | 36 | 10 | -32 | 36
CCOc1ccc(/C=N/NC(=O)C(=O)N2CCCCCC2)c2ccccc12 | 19 | 7 | 1 | -18 | 26 | 18
CSc1cc(-c2ccc(Cl)cc2)n(Cc2ccccc2)c(=O)c1C#N | -2 | 54* | 10 | -54* | 70* | 11
CCOc1ccc(N/C=C/C(=O)c2ccccc2)c([N+](=O)[O-])c1 | 49 | 41 | 86* | -58* | -40 | 38
CCOc1ccc(Br)cc1CNc1ccc2c(c1)OCCO2 | 87* | -57 | 83* | 2 | -6 | 3
O=C(O)c1ccccc1-c1ccc(/C=c2\sc3nc4cc(Br)cnc4n3c2=O)o1 | 19 | 3 | 75* | -1 | -18 | -23
O=[N+]([O-])c1ccccc1CCc1cnc(Cl)s1 | 52* | -15 | 58* | 3 | 0 | -36
COc1ccccc1NC(=O)c1ccc2c(c1)N(CC(=O)NC(C)C)C(=O)C(C)(C)O2 | -1 | 6 | 29 | 7 | -7 | 7
COc1ccc(C2c3ccc4ccccc4c3Oc3ncn(CCN4CCOCC4)c(=N)c32)cc1 (stereo not drawn) | 17 | 102* | -1 | -12 | 11 | 27
Cc1ccc(OCC(=O)Nc2ccc(Cl)cc2)c(-n2nc3ccccc3n2)c1 | 17 | 48 | -16 | -70* | 70* | -3
CCOC(=O)c1sc(NC(=O)CCN2CCN(C)CC2)c(C(=O)OCC)c1C | -6 | 84* | 18 | -3 | -28 | -17
NC(=O)c1cccc(-c2coc3c(C(=O)NCc4cccnc4)cccc23)c1 | 3 | -26 | 18 | -17 | 5 | -26
CCOC(=O)C1=CCN(S(=O)(=O)c2ccc(C)cc2)C1c1ccc(C(C)C)cc1 (stereo not drawn) | 4 | 26 | 8 | -7 | 14 | -17
